Bioassay records from PubChem BioAssay.
In the library only some 2% were active in any assay of this set; here they are far more common.
p53 PUMA act = mutant p53 pathway reactivation; SW480 PUMA-promoter luciferase; activation, % at 9.98 µM; 1.5% of 28,000 active; in the data active = activation above about 52%
ID4 binder = binders of human ID4 protein. P47928. small molecule microarray, Flag-ID4 binding, fluorescence F/B. calls only. 1.2% of 31,000 active; call rule not given here;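 note: a binder raises fluorescence above local background on the spot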
Target sequence (P47928 whole entry, looked up): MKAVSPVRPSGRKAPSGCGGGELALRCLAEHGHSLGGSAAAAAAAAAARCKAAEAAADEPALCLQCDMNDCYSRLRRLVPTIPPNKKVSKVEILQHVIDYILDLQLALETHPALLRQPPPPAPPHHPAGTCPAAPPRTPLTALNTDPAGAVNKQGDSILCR
STK33 kin inh = inhibitors of human STK33 kinase; inhibition, % at 12.5 µM; AID 2322; 0.44% of 27,000 active; Q9BYT3; ADP-Glo luminescence, MBP substrate; in the data active = inhibition above about 20%
Numbers stand for hits; – = inactive; ? = inconclusive; · = not tested or not shown; + = active, no number.

SMILES	p53 PUMA act	ID4 binder	STK33 kin inh
O=C(NCCN1CCOCC1)c1cc2cc(Br)ccc2oc1=O	–	–	–
CCOc1ccccc1NC(=O)CSc1nc2sc(C)c(C)c2c(=O)n1-c1ccccc1	–	–	–
Cc1cc(C)c(C)c(OCC(=O)Nc2ccccc2C(N)=O)c1	53	–	–
O=C1O[C@H](c2ccccc2)[C@H](c2ccccc2)N2[C@H]1[C@@H](C(=O)N1CCN(c3ncccn3)CC1)[C@]1(C(=O)Nc3ccc(C#CC4(O)CCCCCC4)cc31)[C@H]2c1ccccc1OCCO	·	·	–
O=C(COc1ccccc1)Nc1ccc([N+](=O)[O-])cc1O	–	–	–
C[C@@H]1CN([C@@H](C)CO)C(=O)CCCn2cc(nn2)CO[C@@H]1CN(C)CC1CCCCC1	·	–	–
COC(=O)[C@]1(Cc2ccccc2N=[N+]=[N-])N=C(c2ccc(OCCCO)cc2)O[C@@H]1c1ccccc1CN=[N+]=[N-]	·	·	–
CC(=O)Nc1ccc(OCC(=O)Nc2ccc(Cl)c(Cl)c2)cc1	65	–	–
Cc1ccc(C2=NC3(CCN(C(=O)OC(C)(C)C)CC3)NC2=S)cc1	–	–	·
C=CCNC(=O)[C@@H]1[C@H]2C(=O)O[C@H](c3ccccc3)[C@H](c3ccccc3)N2[C@H](c2ccc(OCCO)cc2)[C@@]12C(=O)Nc1ccc(C#Cc3ccc(OC)cc3)cc12	·	–	–
N#CCc1ccc(NC(=O)Cc2ccccc2[N+](=O)[O-])cc1	–	–	–
C=CCNc1nc(N)c(C(=O)Nc2cc(C)on2)s1	70	–	–
COc1cc2c(cc1C(F)(F)F)N(C(=O)Nc1cc(F)cc(-c3cccnc3)c1)CC2	–	–	·
NCCNc1ccc([N+](=O)[O-])c(NCCO)c1	–	+	–
Cc1noc(C)c1S(=O)(=O)N(C)C[C@@H]1OCc2cnnn2CCCC(=O)N([C@@H](C)CO)C[C@@H]1C	–	+	–
Cc1cccc(-n2c(SCC(=O)O)nnc2-c2cccs2)c1C	–	–	–
O=C(Nc1sc2c(c1C(=O)NCc1cccnc1)CCCC2)c1ccco1	–	–	–
CC1=NNC(=O)C1Oc1ccc(Cl)cc1Cl (configuration not stated)	·	·	–
CC(C)n1cnc2c(Nc3cccc(Cl)c3)nc(NCCO)nc21	–	·	89.7
Cc1cc(S(=O)(=O)NCC(=O)O)ccc1F	–	–	–
N#CCCn1c(CC(N)=O)nc2ccccc21	–	–	–
Cc1ccc(NC(=O)COc2ccc(C(C)(C)C)cc2Br)c([N+](=O)[O-])c1	–	–	–
C[C@@H]1CN([C@@H](C)CO)C(=O)Cc2cc(NC(=O)CCCN(C)C)ccc2O[C@@H]1CN(C)C	–	–	·
O=C(NC(=S)Nc1ccc(Cl)c(C(=O)O)c1)c1cccc(COc2ccccc2)c1	–	+	–
OCCCn1c(-c2ccc(Cl)cc2)cn2c3ccccc3nc12	–	+	–
SMILES	p53 PUMA act	ID4 binder	STK33 kin inh
NS(=O)(=O)c1ccc(NC(=S)NCc2cccnc2)cc1	–	–	–
COCCNC(=O)c1ccccc1-c1nc(-c2ccc(Cl)cc2)no1	59	–	–
O=C(O)COc1c(-c2ccccc2)oc2ccccc2c1=O	–	–	–
O=C(c1cccs1)n1nc(-c2ccc(Cl)cc2)nc1NCc1ccco1	102	–	–
Cc1ccc(S(=O)(=O)Nc2c(C)[nH]c(=O)[nH]c2=O)cc1C	–	+	–
C[C@@H]1CCCCO[C@@H](CN(C)C(=O)Nc2ccccc2)[C@@H](C)CN([C@H](C)CO)C(=O)c2cc(NC(=O)c3ccncc3)ccc2O1	·	·	–
Clc1ccc(SCc2csc(-c3ccsc3)n2)cc1	61	–	·
CNC[C@H]1Oc2ncc(C#Cc3cccc(OC)c3)cc2C(=O)N([C@@H](C)CO)C[C@H]1C	–	–	·
Cc1ccc(S(=O)(=O)N2CCCC(C(=O)Nc3ccc4c(c3)OCCO4)C2)cc1 (configuration not stated)	–	–	–
COc1ccc(CC(=O)Nc2ccc(NC(=O)c3ccco3)cc2)cc1OC	–	–	–
NCCCCCCNC(=O)[C@@H]1C[C@@H]2C(=O)NCC(=O)N2[C@@H]1c1cccc(OCCO)c1	·	+	–
O=C(Nc1ccccc1C(=O)O)c1ncn[nH]1	–	–	–
COC(=O)c1ccc(Cl)c(NC(=O)CSc2nnc(-c3ccc(Cl)cc3)o2)c1	–	–	–
O=C(CSc1n[nH]c(-c2ccco2)n1)N1c2ccccc2Sc2ccccc21	–	–	–
C=CCN1C(=O)[C@@]2(O[C@@H](CCn3cc(CCO)nn3)[C@H]([Si](C)(C)c3ccc(OC)cc3)[C@H]2C)c2cc(N3CCC3=O)ccc21	·	·	–
CN(C)c1ccc(C(=C2C=CC(=[N+](C)C)C=C2)c2ccc(N(C)C)cc2)cc1	·	·	76
C[C@H]1CN([C@@H](C)CO)C(=O)Cc2cc(NC(=O)Cc3ccccc3)ccc2O[C@H]1CN(C)C(=O)Nc1ccccc1	–	+	–
Cn1nnnc1SCC(=O)Nc1ccc(C(=O)O)cc1	–	–	–
CC(Sc1nc(=O)cc(N)n1-c1ccccc1)C(=O)Nc1cccc(Cl)c1 (configuration not stated)	–	–	–
CCOCCCNc1nc2c([nH]1)c(=O)n(C)c(=O)n2C	–	–	–
CCN(CC(=O)Nc1ccc(Br)cc1)S(=O)(=O)c1ccc(Cl)cc1	–	–	–
Cc1cccc(C)c1OCC(=O)Nc1sc(C)c(C)c1C(N)=O	–	–	–
O=C(Nc1sc2c(c1C(=O)NCc1cccnc1)CCCCC2)c1ccccc1	?	+	–
Cn1c(SCC(=O)Nc2cccc3ccccc23)nnc1-c1cccs1	–	–	–
Oc1cc(O)cc(/C=C/c2ccc(O)c(O)c2)c1	·	·	74
SMILES	p53 PUMA act	ID4 binder	STK33 kin inh
Cc1nnc(SCC(=O)Nc2ccc(OC(F)(F)F)cc2)s1	–	–	–
C[C@@H]1CN([C@@H](C)CO)C(=O)c2cc(NC(=O)c3ccncc3)ccc2O[C@@H](C)CCCCO[C@H]1CN(C)C(=O)Cc1ccccc1	–	+	·
CCn1c(SCC(=O)Nc2ccc(C(N)=O)cc2)nnc1-c1ccc(F)cc1	–	+	–
Cc1cc2nc(SCc3nc4ccccc4[nH]3)[nH]c2cc1C	?	–	–
CCn1c(SCC(=O)c2ccc(Br)cc2)nnc1-c1ccco1	–	–	–
Cn1nnnc1SCC(=O)Nc1ccc(I)cc1	78	–	–
